Results as given in PubChem BioAssay (EPA / NIEHS).
Inconclusive results are not listed. Active and inactive are the calls of the source. The calls were made as follows, unless noted: active = hit-call score of the fitted dose curve at least 0.9, where 1 is the maximum; inactive = score below 0.9.

Columns and labels:
[1] = biological target: human Caspase 5 (CASP5), CASP5 (gene 838) (UniProt P51878); test: NVS_ENZ_hCASP5: NovaScreen (NVS) Enzymatic Assay for human Caspase 5 (CASP5) (AID 2283137; active = hit-call score of the fitted dose curve at least 0.9, where 1 is the maximum)
Sequence of human Caspase 5 (CASP5), CASP5 (gene 838) (P51878 whole entry, looked up): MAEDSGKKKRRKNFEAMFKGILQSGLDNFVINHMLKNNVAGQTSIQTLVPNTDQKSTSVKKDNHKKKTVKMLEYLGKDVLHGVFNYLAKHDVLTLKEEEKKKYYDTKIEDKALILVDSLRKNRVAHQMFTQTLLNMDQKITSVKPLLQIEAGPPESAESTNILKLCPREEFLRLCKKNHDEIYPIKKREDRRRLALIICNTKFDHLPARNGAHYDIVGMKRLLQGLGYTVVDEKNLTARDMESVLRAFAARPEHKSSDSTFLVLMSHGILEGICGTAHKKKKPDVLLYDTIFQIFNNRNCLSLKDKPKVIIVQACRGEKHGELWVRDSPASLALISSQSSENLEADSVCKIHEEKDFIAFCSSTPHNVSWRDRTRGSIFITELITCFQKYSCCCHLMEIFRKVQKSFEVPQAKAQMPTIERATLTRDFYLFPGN
Summary of the method: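 Fluorescent substrate readout of CASP5 activity (loss-of-signal), measured 2 h post-dose. Protein expressed in E. coli. Primary screen duplicate at 25 uM; actives meeting threshold (e.g., 30% inhibition) rerun singleton, max 50 uM.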

[2] = biological target: Sodium channel protein type 1 subunit alpha (Rattus norvegicus) (UniProt P04774); test: NVS_IC_rNaCh_site2: NovaScreen (NVS) Ion Channel Assay for rat Sodium Channel, Site 2 (NaCh) (AID 2283322; active = hit-call score of the fitted dose curve at least 0.9, where 1 is the maximum;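 also: hit means loss of radioligand binding signal relative to DMSO so AC50 marks displacement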)
Summary of the method: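 Initial duplicate single-point testing at 25 uM, followed by concentration-response runs for actives. Binding of radioligand to rat forebrain membranes quantified after 1 h via filter-based radiodetection.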

[3] = biological target: D(1A) dopamine receptor (Homo sapiens) (UniProt P21728); test: NVS_GPCR_hDRD1: NovaScreen (NVS) G Protein-Coupled Receptor Assay for human Dopamine Receptor D1 (DRD1) (AID 2283269; active = hit-call score of the fitted dose curve at least 0.9, where 1 is the maximum)
Sequence of D(1A) dopamine receptor (Homo sapiens) (P21728 whole entry, looked up): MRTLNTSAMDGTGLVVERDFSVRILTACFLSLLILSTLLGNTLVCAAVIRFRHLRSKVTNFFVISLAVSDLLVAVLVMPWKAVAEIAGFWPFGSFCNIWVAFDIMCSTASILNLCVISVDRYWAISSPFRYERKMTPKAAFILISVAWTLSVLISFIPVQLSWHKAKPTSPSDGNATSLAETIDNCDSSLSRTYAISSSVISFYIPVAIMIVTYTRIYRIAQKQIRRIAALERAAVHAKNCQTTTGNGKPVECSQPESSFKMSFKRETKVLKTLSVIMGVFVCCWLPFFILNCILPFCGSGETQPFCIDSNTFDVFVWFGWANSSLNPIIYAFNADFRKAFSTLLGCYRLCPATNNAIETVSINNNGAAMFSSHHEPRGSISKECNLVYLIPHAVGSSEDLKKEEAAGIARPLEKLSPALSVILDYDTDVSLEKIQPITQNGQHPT
Summary of the method: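 Extracted HEK293 DRD1 is incubated 1 h with compound and a tritiated or iodinated radioligand, then filtered and counted. Screening runs 25 uM in duplicate with on-plate positive and negative controls.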

[4] = CCTE_Mundy_HCI_Cortical_Synap_Neur_Matur_NeuriteSpotCountPerNeuriteLength: CCTE's Synaptogenesis and Neurite Maturation Assay in rat cortical cells for Neurite Spot Count per Neurite Length, Mundy Lab (AID 2284210)
Summary of the method: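 Synaptophysin spots per unit neurite length, measured by automated imaging of MAP2/synaptophysin/Hoechst-stained neurons. Cultures from rat cortex received chemical at DIV 7 with media change through DIV 12; glial growth arrested by AraC at DIV 5; DMSO baseline.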

[5] = CCTE_Mundy_HCI_Cortical_NOG_NeuriteLength: CCTE's Neurite Outgrowth Assay in rat cortical cells for Neurite Length, Mundy Lab (AID 2284213);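 as to AC50: neurites imaged about 48 to 50 h after chemical exposure began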
Summary of the method: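 First, rat primary cortical cells were plated and, 2 h later, given test chemical as a 1/10 dilution. Finally, βIII-tubulin immunostaining enabled automated imaging of neurite length.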

[6] = CCTE_Mundy_HCI_Cortical_Synap_Neur_Matur_NeuriteLength: CCTE's Synaptogenesis and Neurite Maturation Assay in rat cortical cells for Neurite Length, Mundy Lab (AID 2284214)
Summary of the method: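 Read-out: high-content imaging of MAP2-labelled neurites, with synaptophysin and Hoechst co-stain, in rat cortical cultures fixed at DIV 12. Activity fitted in positive direction relative to DMSO baseline.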

[7] = CCTE_Mundy_HCI_Cortical_Synap_Neur_Matur_SynapseCount: CCTE's Synaptogenesis and Neurite Maturation Assay in rat cortical cells for Synapse Count, Mundy Lab (AID 2284218)
Summary of the method: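 Read-out: synapse number per neuron, automated high-content imaging of fixed cells immunostained for MAP2 and synaptophysin plus Hoechst nuclei. Rat primary cortical cultures, AraC at DIV 5, chemical dosing DIV 7–12. Positive-direction fit relative to DMSO.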

[8] = CCTE_Mundy_HCI_Cortical_Synap_Neur_Matur_CellBodySpotCount: CCTE's Synaptogenesis and Neurite Maturation Assay in rat cortical cells for Cell Body Spot Count, Mundy Lab (AID 2284223)
Summary of the method: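 High-content imaging counts synaptophysin puncta on neuronal cell bodies per neuron after MAP2/synaptophysin immunostaining. Rat primary cortical cells, glia arrested with AraC at DIV 5, were exposed DIV 7–12; signal decrease measured against DMSO.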

[9] = CCTE_Mundy_HCI_Cortical_Synap_Neur_Matur_NeuronCount: CCTE's Synaptogenesis and Neurite Maturation Assay in rat cortical cells for Neuron Count, Mundy Lab (AID 2284242; active = hit-call score of the fitted dose curve at least 0.9, where 1 is the maximum;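 as to AC50: hits reduce neuron count versus DMSO baseline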)
Summary of the method: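 Rat cortical cultures; AraC DIV 5; chemical dosing + media change DIV 7 to DIV 12 (288.33 h readout). Fix, Hoechst, anti-MAP2/anti-synaptophysin immunostain; HCI neuron count vs DMSO baseline.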

[10] = read-out: Tumor necrosis factor receptor superfamily member 6 (Homo sapiens) (UniProt P25445); test: LTEA_HepaRG_FAS: Life Technologies and Expression Analysis (LTEA) Assay for Fas cell surface death receptor (FAS) using HepaRG (AID 2283447); conditions: mRNA level, 48 h; actives raise or lower the signal
Summary of the method: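 FAS transcript level was measured by TaqMan qRT-PCR against three housekeeping genes after 48 h chemical exposure. Cells were HepaRG, 0.5% DMSO vehicle, with a top concentration of 100 uM and half-log dilutions over eight points, in duplicate.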

[11] = read-out: Fatty acid synthase (Homo sapiens) (UniProt P49327); test: LTEA_HepaRG_FASN: Life Technologies and Expression Analysis (LTEA) Assay for Fatty Acid Synthase (FASN) using HepaRG (AID 2283448); conditions: mRNA level, 48 h; actives raise or lower the signal
Summary of the method: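 HepaRG, 48 h exposure, 8-pt half-log series top 100 uM, 0.5% DMSO vehicle, duplicates. Readout: FASN transcript by Fluidigm qRT-PCR; housekeeping-normalized; bidirectional curve fit vs DMSO baseline.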

[12] = read-out: Cyclin Dependent Kinase Inhibitor 1A (CDKN1A), CDKN1A (gene 1026); test: LTEA_HepaRG_CDKN1A: Life Technologies and Expression Analysis (LTEA) Assay for Cyclin Dependent Kinase Inhibitor 1A (CDKN1A) using HepaRG (AID 2283450); conditions: mRNA level, 48 h; actives raise or lower the signal
Summary of the method: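 Expression quantified by Fluidigm qRT-PCR with ACTB, GAPDH and POLR2A normalization, fitted bidirectionally against 0.5% DMSO. Cells: HepaRG, plated 48 h then treated 48 h in serum-free induction medium, top concentration 100 uM with half-log dilutions.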

[13] = read-out: Cyclin D1 (CCND1), CCND1 (gene 595); test: LTEA_HepaRG_CCND1: Life Technologies and Expression Analysis (LTEA) Assay for Cyclin D1 (CCND1) using HepaRG (AID 2283451); conditions: mRNA level, 48 h; actives raise or lower the signal
Summary of the method: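 Expression of CCND1 was quantified by qRT-PCR on Fluidigm arrays using ACTB, GAPDH and POLR2A as reference genes. HepaRG cultures, plated 48 h beforehand, were dosed for 48 h at up to 100 uM (half-log, 8 points) in 0.5% DMSO.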

[14] = read-out: catalase (CAT), CAT (gene 847); test: LTEA_HepaRG_CAT: Life Technologies and Expression Analysis (LTEA) Assay for catalase (CAT) using HepaRG (AID 2283452); conditions: mRNA level, 48 h; actives raise or lower the signal
Summary of the method: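 Expression of CAT was quantified by TaqMan qRT-PCR with ACTB/GAPDH/POLR2A normalization after 48 h chemical exposure of HepaRG. Eight-point half-log series, top 100 uM, in 0.5% DMSO; gain or loss fitted against vehicle.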

[15] = read-out: flavin-containing dimethylaniline monooxygenases 3 (FMO3), FMO3 (gene 2328); test: LTEA_HepaRG_FMO3: Life Technologies and Expression Analysis (LTEA) Assay for flavin-containing dimethylaniline monooxygenases 3 (FMO3) using HepaRG (AID 2283453); conditions: mRNA level, 48 h; actives raise or lower the signal
Summary of the method: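 Eight-point concentration-response in serum-free HepaRG cultures (top 100 uM, 0.5% DMSO, 48 h). Read-out: FMO3 mRNA level normalized to three endogenous control genes, fitted bidirectionally versus vehicle.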

[16] = read-out: Cytochrome P450 (CYP1A1), CYP1A1 (gene 1543); test: LTEA_HepaRG_CYP1A1: Life Technologies and Expression Analysis (LTEA) Assay for Cytochrome P450 (CYP1A1) using HepaRG (AID 2283454); conditions: mRNA level, 48 h; actives raise or lower the signal
Summary of the method: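 CYP1A1 transcript levels measured by Fluidigm qRT-PCR against three housekeeping genes, 48 h after chemical dosing of human HepaRG cells (highest concentration 100 uM, half-log steps, 0.5% DMSO vehicle). Gain or loss of signal fitted relative to DMSO.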

[17] = read-out: CFLAR gene, CFLAR (gene 8837); test: LTEA_HepaRG_CFLAR: Life Technologies and Expression Analysis (LTEA) Assay for CFLAR gene using HepaRG (AID 2283455); conditions: mRNA level, 48 h; actives raise or lower the signal
Summary of the method: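 Transcript level by qRT-PCR (normalized to ACTB, GAPDH and POLR2A) after 48 h chemical exposure of HepaRG cells, top concentration 100 uM with half-log steps, 0.5% DMSO vehicle, duplicates; fitted bidirectionally against DMSO baseline.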

[18] = read-out: Forkhead box O1 (FOXO1), FOXO1 (gene 2308); test: LTEA_HepaRG_FOXO1: Life Technologies and Expression Analysis (LTEA) Assay for Forkhead box O1 (FOXO1) using HepaRG (AID 2283456); conditions: mRNA level, 48 h; actives raise or lower the signal
Summary of the method: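 FOXO1 transcript quantified by qRT-PCR after 48 h chemical exposure (top 100 uM, half-log steps, 0.5% DMSO) of HepaRG cells, housekeeping-normalized (ACTB/GAPDH/POLR2A). Changes fitted in both directions relative to vehicle.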

[19] = read-out: growth arrest and DNA damage 45 (GADD45A), GADD45A (gene 1647); test: LTEA_HepaRG_GADD45A: Life Technologies and Expression Analysis (LTEA) Assay for growth arrest and DNA damage 45 (GADD45A) using HepaRG (AID 2283458); conditions: mRNA level, 48 h; actives raise or lower the signal
Summary of the method: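 HepaRG, 48 h exposure, 8 conc. (top 100 uM, half-log steps), 0.5% DMSO vehicle, duplicates. Read-out: qRT-PCR mRNA level, housekeeping-normalized (ACTB/GAPDH/POLR2A). Curves fit bidirectionally vs DMSO baseline.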

[20] = read-out: Forkhead box O3 (FOXO3), FOXO3 (gene 2309); test: LTEA_HepaRG_FOXO3: Life Technologies and Expression Analysis (LTEA) Assay for Forkhead box O3 (FOXO3) using HepaRG (AID 2283459); conditions: mRNA level, 48 h; actives raise or lower the signal
Summary of the method: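 FOXO3 transcript measured by qRT-PCR (normalized to ACTB, GAPDH, POLR2A) after 48 h exposure of HepaRG cells in serum-free induction medium. Duplicates, eight half-log concentrations up to 100 uM, 0.5% DMSO; gain or loss fitted against DMSO.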

Measured: AC50

Sequence of Fatty acid synthase (Homo sapiens) (P49327 whole entry, looked up): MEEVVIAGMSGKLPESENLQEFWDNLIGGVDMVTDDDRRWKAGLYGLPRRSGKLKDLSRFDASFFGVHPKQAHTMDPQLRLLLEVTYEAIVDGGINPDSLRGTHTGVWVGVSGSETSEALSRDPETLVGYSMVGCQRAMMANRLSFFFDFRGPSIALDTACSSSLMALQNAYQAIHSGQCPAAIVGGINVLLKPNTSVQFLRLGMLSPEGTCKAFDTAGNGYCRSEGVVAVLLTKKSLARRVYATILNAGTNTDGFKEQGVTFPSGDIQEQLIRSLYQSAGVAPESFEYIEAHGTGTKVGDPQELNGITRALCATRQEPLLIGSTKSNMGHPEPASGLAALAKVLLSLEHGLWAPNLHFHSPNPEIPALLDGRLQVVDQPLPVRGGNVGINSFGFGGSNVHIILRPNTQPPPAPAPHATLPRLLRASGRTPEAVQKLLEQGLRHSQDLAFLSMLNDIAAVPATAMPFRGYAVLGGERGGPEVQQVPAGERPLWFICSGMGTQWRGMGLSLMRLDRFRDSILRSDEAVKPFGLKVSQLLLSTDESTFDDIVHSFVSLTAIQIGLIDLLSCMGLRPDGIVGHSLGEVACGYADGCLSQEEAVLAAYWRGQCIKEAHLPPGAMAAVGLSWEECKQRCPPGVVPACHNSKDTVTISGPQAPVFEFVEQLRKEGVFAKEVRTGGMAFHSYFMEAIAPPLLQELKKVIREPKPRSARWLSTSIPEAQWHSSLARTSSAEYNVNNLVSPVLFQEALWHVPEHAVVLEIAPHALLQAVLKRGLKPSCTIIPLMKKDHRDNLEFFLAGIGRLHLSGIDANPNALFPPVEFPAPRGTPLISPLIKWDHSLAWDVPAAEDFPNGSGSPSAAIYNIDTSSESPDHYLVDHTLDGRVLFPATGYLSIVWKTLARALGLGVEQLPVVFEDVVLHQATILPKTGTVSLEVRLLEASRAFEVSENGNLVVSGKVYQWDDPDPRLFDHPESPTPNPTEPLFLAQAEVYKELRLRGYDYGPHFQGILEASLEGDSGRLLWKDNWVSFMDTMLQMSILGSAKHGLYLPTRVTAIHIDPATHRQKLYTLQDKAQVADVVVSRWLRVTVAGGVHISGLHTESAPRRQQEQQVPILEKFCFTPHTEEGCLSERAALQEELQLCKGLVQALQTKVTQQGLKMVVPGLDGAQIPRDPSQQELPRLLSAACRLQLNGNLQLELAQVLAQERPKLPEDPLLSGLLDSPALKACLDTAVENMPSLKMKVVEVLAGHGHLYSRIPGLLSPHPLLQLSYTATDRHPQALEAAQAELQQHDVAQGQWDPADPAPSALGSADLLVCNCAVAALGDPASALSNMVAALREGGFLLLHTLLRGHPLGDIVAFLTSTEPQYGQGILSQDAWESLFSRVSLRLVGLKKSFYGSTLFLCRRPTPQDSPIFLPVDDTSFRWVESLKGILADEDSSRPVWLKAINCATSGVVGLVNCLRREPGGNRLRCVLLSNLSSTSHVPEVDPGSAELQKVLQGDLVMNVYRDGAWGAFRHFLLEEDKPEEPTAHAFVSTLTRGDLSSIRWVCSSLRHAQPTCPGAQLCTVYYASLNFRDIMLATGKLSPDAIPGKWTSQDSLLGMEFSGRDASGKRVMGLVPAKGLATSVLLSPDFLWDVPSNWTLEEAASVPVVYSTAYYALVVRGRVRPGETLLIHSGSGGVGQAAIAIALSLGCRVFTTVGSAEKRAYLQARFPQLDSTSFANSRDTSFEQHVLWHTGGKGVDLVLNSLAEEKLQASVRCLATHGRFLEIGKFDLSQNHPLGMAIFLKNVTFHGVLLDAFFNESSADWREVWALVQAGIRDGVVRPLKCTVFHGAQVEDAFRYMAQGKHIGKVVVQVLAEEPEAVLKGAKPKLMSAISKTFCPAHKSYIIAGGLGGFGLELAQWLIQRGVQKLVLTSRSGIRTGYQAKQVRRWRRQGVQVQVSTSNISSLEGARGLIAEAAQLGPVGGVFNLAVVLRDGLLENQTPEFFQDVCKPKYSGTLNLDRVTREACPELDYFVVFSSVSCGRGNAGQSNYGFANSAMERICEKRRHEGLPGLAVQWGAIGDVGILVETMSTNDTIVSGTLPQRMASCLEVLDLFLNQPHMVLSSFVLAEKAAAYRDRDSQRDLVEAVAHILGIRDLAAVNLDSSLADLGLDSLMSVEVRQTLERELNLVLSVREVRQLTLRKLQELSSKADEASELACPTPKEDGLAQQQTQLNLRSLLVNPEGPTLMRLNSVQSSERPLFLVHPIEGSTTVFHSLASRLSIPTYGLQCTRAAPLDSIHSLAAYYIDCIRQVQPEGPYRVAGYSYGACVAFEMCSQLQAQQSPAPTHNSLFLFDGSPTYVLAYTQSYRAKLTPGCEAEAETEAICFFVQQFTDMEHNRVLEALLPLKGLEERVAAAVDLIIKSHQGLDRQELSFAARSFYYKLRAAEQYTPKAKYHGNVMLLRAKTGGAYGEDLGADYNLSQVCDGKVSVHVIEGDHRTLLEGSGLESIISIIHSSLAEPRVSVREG

CC1OC(C)OC(C)O1 (stereo not given)
inactive: [1]

CC(C)(C)C(O)C(Oc1ccc(-c2ccccc2)cc1)n1cncn1 (stereo not given)
inactive: [2]

C[C@]12CC[C@H](O)C[C@H]1CC[C@@H]1[C@@H]2C[C@@H](O)[C@]2(C)[C@@H](C3=CC(=O)OC3)CC[C@]12O
inactive: [2]

CC(C)C(=O)Cl
inactive: [3]

CNC(=N[N+](=O)[O-])NCC1CCOC1 (stereo not given)
inactive: [4] | [5] | [8] | [9]
active: [6] 0.0157 µM | [7] 0.00885 µM

O=c1c2ccccc2c(=O)c2c1cc(Cl)c1[nH]c3c([nH]c12)c(Cl)cc1c(=O)c2ccccc2c(=O)c13
active: [1] 0.296 µM

O=C(CCl)c1ccccc1
inactive: [10] | [11] | [12] | [13] | [14] | [15] | [16] | [17] | [18] | [19] | [20]

Cc1ccc(OP(=O)(Oc2ccc(C)cc2)Oc2ccc(C)cc2)cc1 (tested in a mixture with another compound)
inactive: [6] | [8]
active: [4] 15 µM | [5] 21.4 µM | [7] 15 µM | [9] 24 µM

N#CCCCCC#N
inactive: [10] | [11] | [12] | [13] | [14] | [15] | [16] | [17] | [18] | [19] | [20]

CC1(C)[C@H](C(=O)O[C@H](C#N)c2cccc(Oc3ccccc3)c2)[C@@H]1C=C(Br)Br
active: [6] 8.82 µM | [7] 6.79 µM | [9] 23.9 µM
inactive: [4] | [5] | [8]

O=[N+]([O-])c1ccc(Cl)cc1
active: [16] 37.8 µM
inactive: [10] | [11] | [12] | [13] | [14] | [15] | [17] | [18] | [19] | [20]

O=C1C=CC(=O)C=C1
active: [1] 28.9 µM | [3] 12.8 µM

CNC(=O)Oc1cc(C)c(SC)c(C)c1
inactive: [3]

CCc1cc(C)cc(CC)c1-c1c(OC(=O)C(C)(C)C)n2n(c1=O)CCOCC2
inactive: [2]
